Experimental findings from PubChem BioAssay (NCI) are described below.

Several values for one entry are separate records, joined by “and”; a condition that tells them apart may be missing. Equal entries are not always repeated. Compounds without any hit were thinned out: in the full panel of roughly 83,000, 20% have a hit.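 48-hour exposure, single concentration, 96-well plates; percent growth endpoint where 0 means no net growth. Active: below 10.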 Activity calls are given as the source filed them.

This assay concerns HL-60(TB) leukemia. Briefly: NCI-60 one-dose screen, 48 h (100 = growth as untreated, 0 = no growth, -100 = all killed). As to conditions: 10 µM unless noted.
`Fc1ccc2c(c1)c(-c1nc(-c3c[nH]c4ncccc34)cs1)cn2CCCN1CCCCC1`: the growth was 24.2% (inactive). In the case of `CCCCn1c(-c2ccc(F)cc2)nc2cc(OC)c(OC)cc2c1=O`, the growth was 67.1% (inactive).

Regarding `COc1ccc(OC)c(-c2nc(SCC(=O)c3ccc(C#N)cc3)[nH]c(=O)c2C#N)c1`, the growth was 106% (inactive).

In the case of `Cc1ccc(C2=Nc3c(ccc4c(C)c(C)c(=O)oc34)OC2)cc1`, the growth is 98.3% (inactive). As for `O=C(C(=Cc1ccccc1)C(=O)c1ccccc1)c1ccccc1`, the figure is 13% (inactive) and 110% (inactive); as for `O=C1/C(=C/c2cccs2)SC(=S)N1CCCN1CCOCC1`, 90.4% (inactive). As for `Cc1cccc2c(=O)c3c(sc12)c(NCCCN)nc1ccccc13`, the figure is -34.9% (active); as for `CCN1CCOC1C(C)C` (stereo not given), 90% (inactive). Take `O=C(Nc1ccc(OS(=O)(=O)c2ccc(F)cc2)cc1)C1CCCCCC1`: the growth is 56.4% (inactive). As for `C[C@@H](Oc1cc(C(=O)Nc2ccc(C(=O)N3CCN(C)CC3)cc2)nnc1N)c1c(Cl)ccc(F)c1Cl`, the figure is 88.3% (inactive); as for `N#Cc1ccc(OCc2nc(N)nc(N)c2-c2ccc(Cl)c(Cl)c2)cc1`, 21.7% (inactive); as for `COc1cc(-c2nc(SCC(C)C)nc(Nc3cccc4ccccc34)c2C#N)cc(OC)c1OC`, 79.1% (inactive). As for `Cc1ncsc1CCO`, the figure is 99.9% (inactive) and 89.9% (inactive); as for `COc1cc2c(c(OC)c1OC)CCC(c1cccc(C(=O)Nc3cccc(Cl)c3)c1)O2` (stereo not given), 82.7% (inactive).

As for `O=c1c(Br)ccc(Br)cc1Br`, the growth is -58.8% (active). As for `COc1ccc([N+](=O)[O-])c(C(=O)O)c1`, the figure is 111% (inactive); as for `CCCCCOC(=O)c1ccc(NC(=O)CNCC(C)C)cc1`, 84.6% (inactive); as for `O=C(O)c1ccc(-n2cc(CNc3ccc(Cl)cc3)c(-c3ccccc3)n2)cc1`, 95% (inactive). As for `CC(C)(C)n1cc(-c2ccnc(NCCCNS(=O)(=O)c3ccccc3)c2)c(-c2ccccc2)n1`, the figure is 38.5% (inactive); as for `C#Cc1ccccc1NC(=O)c1sc2nc3c(cc2c1N)CCCCCC3`, 92.7% (inactive); as for `O=C1/C(=C/c2ccccc2)SC(=S)N1CCc1ccc(O)cc1`, 94.9% (inactive). In the case of `CC(C)(C)n1cc(-c2ccnc(NCCNS(=O)(=O)c3cccc4ccccc34)c2)c(-c2cccc(F)c2)n1` it was -52.3% (active); in that of `C=C1C(=O)O[C@H]2[C@H]1CC/C(COC(=O)NC1CCC(O)CC1)=C\CC[C@@]1(C)O[C@@H]21` (stereo not given in full), 70.6% (inactive) and 62.5% (inactive); in that of `CCCCCCCCCCCC[n+]1ccc(C(N)=O)cc1`, -26.3% (active). In the case of `CC(=O)Nc1ccc(S(N)(=O)=O)cc1`, the growth is 101% (inactive). Regarding `COc1nccnn1`, the growth is 185% (inactive). As for `CC12CCC3c4ccccc4CCC3(CO1)C2` (stereo not given), the figure is 87.7% (inactive). In the case of `N=c1c2ccccc2nc2n1CCCCC2` it was 130% (inactive); in that of `O=C(Nc1ccc(S(=O)(=O)NC2CCCCCC2)cc1)C(c1ccccc1)S(=O)(=O)c1ccc(F)cc1` (stereo not given), -12.4% (active); in that of `COc1ccc(-c2ccccc2)cc1C(=O)c1ccc(-c2ccccc2)cc1`, 71.4% (inactive). As for `CCc1cc2c(c3ccc(C(=O)CBr)cc13)CCCC2`, the figure is 97.7% (inactive); as for `NC(=O)c1cc(Br)cc(Br)c1NS(=O)(=O)c1ccccc1`, 92.6% (inactive); as for `COc1ccc(C(=O)c2cc(C)c(OC)c(C)c2)c(OC)c1N(C(=O)C(Cl)Cl)C(=O)C(Cl)Cl`, -32% (active). Consider `C[n+]1c(/C=C/c2c[nH]c3ccccc23)ccc2ccccc21`, for which the growth is 73.9% (inactive).

For `CCOC(=O)c1c2c(n3cccc(F)c13)C(=O)c1ncccc1C2=O`, the growth is -25.8% (active). Regarding `O=C(c1ccccc1)C(O)C(Br)(CBr)c1ccccc1` (stereo not given), the growth was 65.4% (inactive). In the case of `CNc1cc2nc3cc(NC)c(C)cc3cc2cc1C` it was 18.9% (inactive); in that of `CC1=C(CCC(C)N(C)Cc2ccc(OCCCN3CCCC3)cc2)C(C)(C)CCC1` (stereo not given), 24.6% (inactive); in that of `O=C1c2cccnc2C(=O)c2c1c(C(=O)NCCn1ccnc1)c1ccccn21`, 0.989% (active).

For the molecule `O=C(O)c1ccc(=O)[nH]n1`, the growth is 111% (inactive).
